Reference: PubChem BioAssay AID2153 (The Scripps Research Institute Molecular Screening Center, 2009)
Out of some 2,400 compounds screened, about 2,000 (83%) were called active. So high a share suggests a set chosen from earlier hits. A selection follows. Unmarked numbers belong to inactive results.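 Rule for the calls: active = inhibition above the solvent-only control well mean plus 3 SD, limit set per screening run (cut at about 23% in these data); inactive = the rest.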

Target: Guanyl-specific ribonuclease T1 (Aspergillus oryzae (strain ATCC 42149 / RIB 40)) (UniProt P00651)
Sequence (P00651 whole entry, looked up): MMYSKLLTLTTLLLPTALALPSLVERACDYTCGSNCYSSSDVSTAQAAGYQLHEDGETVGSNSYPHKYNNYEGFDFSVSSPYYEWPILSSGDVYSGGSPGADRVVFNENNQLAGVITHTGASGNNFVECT
Assay: blockers of Aspergillus RNase T1 cleavage – biochemical, fluorescence polarization, counter-screen for TPT1 inhibitor project (AID 2153);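 note: plate controls were DMSO wells with enzyme for no effect and wells without RNase T1 for full effect; inhibitors block cleavage so intact labeled substrate keeps polarization high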
Conditions: 1536-well, at 5 µM, stronger effect = higher value

| SMILES | inhibition |
| --- | --- |
| O=C1CC(=O)N(Cc2ccccc2)C(=O)N1CCCCCCN1C(=O)CC(=O)N(Cc2ccccc2)C1=O | 34.1% (active) |
| O=C1NC(=O)N(Cc2ccco2)C(=O)/C1=C\c1cccn1CCOc1ccccc1 | 11.7% |
| COc1ccc(N2C(=O)/C(=C/c3ccco3)C(=O)NC2=S)cc1 | 24.8% (active) |
| CCN1C(=O)C(=Cc2c(C)n(CC(=O)NCC3CCCO3)c3ccccc23)C(=O)N(CC)C1=S (centres undefined) | 26.4% (active) |
| COc1ccccc1N=Nc1c(O)[nH]c(=S)[nH]c1=O | 77.7% (active) |
| CCCCC(=O)N/N=C/c1c(O)n(CC)c(=S)n(CC)c1=O | 110% (active) |
| O=C1NC(=O)N(Cc2ccco2)C(=O)/C1=C\c1ccc(-c2ccc(F)cc2)o1 | 20.3% |
| CC(C)n1c(=O)c(C=Nc2ccc(Br)cc2)c(O)n(Cc2ccco2)c1=O | 28.4% (active) |
| CC/C(=N\NC(=O)c1ccccc1O)c1c(O)n(Cc2ccccc2)c(=O)[nH]c1=O | 35.2% (active) |
